Measured values taken from PubChem BioAssay AID588445 (Southern Research Specialized Biocontainment Screening …, 2011).
Records with an inconclusive call do not appear. The source made the active and inactive calls. No rule for the calls is given here.

Test: Vero cell viability loss – purified and synthesized compounds, set 6, cytotoxicity control for M. tuberculosis inhibitor project, dose response (AID 588445)
Conditions: cytotoxicity counter-screen; series mostly up to 100 µM

With `CCOC(=O)CSc1ncnc2c1cnn2-c1ccc(C)cc1C` as the compound, how does the outcome read?
The outcome was “inactive”.

Which outcome does the source give for `CC(C)OC(=O)CSc1ncnc2c1cnn2-c1ccccc1` here?
The outcome was “inactive”.

Which outcome does the source give for `CC1CC(C)CN(C(=O)C2CCC(CNc3c(N4CCCCC4)c(=O)c3=O)CC2)C1` (stereo unspecified) here?
Its outcome is “inactive”.

For `CCOC(=O)CSc1ncnc2c1cnn2-c1ccccc1`, which outcome is on record?
The outcome was “inactive”.

Which outcome does the source give for `COc1ccc(N2CCN(C(=O)c3ccc(CNc4c(N5CCOCC5)c(=O)c4=O)cc3)CC2)cc1` here?
The outcome was “inactive”.

Which outcome does the source give for `COC(=O)CSc1ncnc2c1cnn2-c1ccc(C)cc1C` here?
The outcome was “inactive”.
